This note sets out measurements from the supplement of paper PMC12297408.

The test system of this test is Plasmodium falciparum NF54/iGP1_RE9H ulg8 stage V gametocytes. Nature of the test: gametocyte viability (luciferase signal relative to DMSO control) (% of DMSO control); higher = less gametocytocidal activity, active = 50 or less. As to conditions: exposure time: 72 h. The method in brief:
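NF54/iGP1_RE9Hulg8 stage V gametocytes (day 12; ~2.5% gametocytemia, 3% hematocrit) in medium with 0.5% Albumax II were added to 96-well plates of nanolitre-spotted compounds (10 mM DMSO stocks), giving 10 µM or 1 µM, one well each. Plates were incubated 72 h at 37 °C. Then 90 µl was mixed with 10 µl D-luciferin (30 mg/ml) and luminescence was read on an IVIS Lumina II. Viability is relative to the mean of plate DMSO vehicle controls.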

Counter-ions that a name gives are not always drawn. Among all 1,300 compounds or so, about 40 (3%) showed activity. The sample as a whole holds a higher share of actives than the screen did. Values without a mark were called inactive.

As for `C[C@]12CC[C@@H]3c4ccc(O)cc4CC[C@H]3[C@@H]1C[C@@H](O)[C@@H]2O` [Estriol], the gametocyte viability by setting is: (concentration: 1 µM) 94.6; (concentration: 10 µM) 92.2.

Turning to `CC(=O)Oc1cc(C(F)(F)F)ccc1C(=O)O` [Triflusal], the gametocyte viability is, setting by setting: (concentration: 1 µM) 82.3; (concentration: 10 µM) 87.1.

For the compound `CC(C)(C)NC(=O)[C@@H]1C[C@@H]2CCCC[C@@H]2CN1C[C@@H](O)[C@H](Cc1ccccc1)NC(=O)[C@H](CC(N)=O)NC(=O)c1ccc2ccccc2n1` [Saquinavir mesylate], the gametocyte viability runs as follows: (concentration: 1 µM) 82.4; (concentration: 10 µM) 78.9.

For `Nc1c2c(nc3ccccc13)CCCC2O` (racemic) [Hydroxytacrine maleate (R,S)], the gametocyte viability reads like this: (concentration: 1 µM) 101; (concentration: 10 µM) 93.6.

For `CCN(CC)CCOc1ccc(C(=C(Cl)c2ccccc2)c2ccccc2)cc1` [Clomiphene citrate (Z,E)], the gametocyte viability (concentration: 1 µM) is 82.4 and the gametocyte viability (concentration: 10 µM) was 95.2.

Take `CCCCNc1c(C(=O)OCC)c(C)nc2c1cnn2CC` [Tracazolate hydrochloride]: the gametocyte viability was 88.5 (concentration: 1 µM) and 76.3 (concentration: 10 µM).

Regarding `COc1ccc2[nH]c([S+]([O-])Cc3ncc(C)c(OC)c3C)nc2n1` (stereo unspecified) [Tenatoprazole], the gametocyte viability was 90.8 (concentration: 1 µM) and 79.8 (concentration: 10 µM).

`C=C(CC)C(=O)c1ccc(OCC(=O)O)c(Cl)c1Cl` [Ethacrynic acid]: the gametocyte viability is 90.4 (concentration: 1 µM) and 92.5 (concentration: 10 µM).

For the compound `Nc1ccc(S(=O)(=O)Nc2nccs2)cc1` [Sulfathiazole], the gametocyte viability runs as follows: (concentration: 1 µM) 96.7; (concentration: 10 µM) 91.9.

For `NC1CCN(c2nc3c(cc2F)c(=O)c(C(=O)O)cn3-c2ccc(F)cc2F)C1` (stereo unspecified) [Tosufloxacin hydrochloride], the gametocyte viability reads like this: (concentration: 1 µM) 78.5; (concentration: 10 µM) 86.9.

Turning to `CC1=C(CC(=O)O)c2cc(F)ccc2/C1=C\c1ccc([S+](C)[O-])cc1` (stereo unspecified) [Sulindac], the gametocyte viability runs as follows: (concentration: 1 µM) 88.6; (concentration: 10 µM) 82.7.

For `NC(=O)C(c1ccccc1)(c1ccccc1)[C@@H]1CCN(CCc2ccc3c(c2)CCO3)C1` [Darifenacin hydrobromide], the gametocyte viability (concentration: 1 µM) was 81.7 and the gametocyte viability (concentration: 10 µM) is 84.2.

As to `COC(=O)C1=C(C)NC(C)=C(C(=O)OC)C1c1ccccc1[N+](=O)[O-]` [Nifedipine], the gametocyte viability reads like this: (concentration: 1 µM) 91.8; (concentration: 10 µM) 80.7.

For `CNC1(C)C2CCC(C2)C1(C)C` (stereo unspecified) [Mecamylamine hydrochloride], the gametocyte viability is 93.8 (concentration: 1 µM) and 94.3 (concentration: 10 µM).

Consider `Cc1c(F)c(N2CCNC(C)C2)cc2c1c(=O)c(C(=O)O)cn2C1CC1` (stereo unspecified) [Grepafloxacin], for which the gametocyte viability is 93.9 (concentration: 1 µM) and 95.3 (concentration: 10 µM).

`O=C1c2cccc3c2[C@H](CCC3)CN1[C@@H]1CN2CCC1CC2` [Palonosetron hydrochloride]: the gametocyte viability runs as follows: (concentration: 1 µM) 85.5; (concentration: 10 µM) 81.6.

`COc1cc2nc(N3CCN(C(=O)C4CCCO4)CC3)nc(N)c2cc1OC` (stereo unspecified) [Terazosin hydrochloride]: the gametocyte viability is 96.5 (concentration: 1 µM) and 92.6 (concentration: 10 µM).

As to `C[C@H]1O[C@H](O[C@H]2[C@H](O)[C@@H](O)[C@@H](O[C@@H]([C@H](O)[C@@H](O)C=O)[C@H](O)CO)O[C@@H]2CO)[C@H](O)[C@@H](O)[C@@H]1N[C@H]1C=C(CO)[C@@H](O)[C@H](O)[C@H]1O` [Acarbose], the gametocyte viability was 80.6 (concentration: 1 µM) and 83.5 (concentration: 10 µM).

As for `C[C@]12CC[C@@H]3c4ccc(O)cc4CC[C@H]3[C@@H]1CC[C@@H]2O` [Estradiol-17 beta], the gametocyte viability (concentration: 1 µM) is 69.7 and the gametocyte viability (concentration: 10 µM) is 41.9 (active).

As for `CCOC(=O)NNc1nncc2ccccc12` [Todralazine hydrochloride], the gametocyte viability (concentration: 1 µM) is 86.1 and the gametocyte viability (concentration: 10 µM) is 76.5.

Take `CCC(C)(C)C(=O)O[C@H]1C[C@@H](C)C=C2C=C[C@H](C)[C@H](CC[C@@H]3C[C@@H](O)CC(=O)O3)[C@H]21` [Simvastatin]: the gametocyte viability is, setting by setting: (concentration: 1 µM) 80.4; (concentration: 10 µM) 85.5.

For `O=C(N/N=C/c1ccc([N+](=O)[O-])o1)c1ccc(O)cc1` [Nifuroxazide], the gametocyte viability by setting is: (concentration: 1 µM) 95.9; (concentration: 10 µM) 30.6 (active).

As to `COCCCOc1ccnc(C[S+]([O-])c2nc3ccccc3[nH]2)c1C` (stereo unspecified) [Rabeprazole Sodium salt], the gametocyte viability is 83.8 (concentration: 1 µM) and 80.3 (concentration: 10 µM).

As for `CN1CCc2c(c3ccccc3n2Cc2ccccc2)C1` [Mebhydroline 1,5-naphtalenedisulfonate], the gametocyte viability was 88.8 (concentration: 1 µM) and 83.3 (concentration: 10 µM).

`Cc1ccc(S(=O)(=O)NC(=O)NN2CC3CCCC3C2)cc1` (stereo unspecified) [Gliclazide]: the gametocyte viability is, setting by setting: (concentration: 1 µM) 91.8; (concentration: 10 µM) 88.7.

`C#Cc1cccc(Nc2ncnc3cc(OCCOC)c(OCCOC)cc23)c1` [Erlotinib]: the gametocyte viability by setting is: (concentration: 1 µM) 70.7; (concentration: 10 µM) 37.2 (active).

Consider `C=CC1=C(C(=O)O)N2C(=O)[C@@H](NC(=O)/C(=N\O)c3csc(N)n3)[C@H]2SC1` [Cefdinir], for which the gametocyte viability (concentration: 1 µM) is 80.8 and the gametocyte viability (concentration: 10 µM) is 83.8.

Regarding `COc1cc(N)c(Cl)cc1C(=O)NC1CCN(CCCOc2ccc(F)cc2)CC1OC` (stereo unspecified) [Cisapride], the gametocyte viability (concentration: 1 µM) is 95.9 and the gametocyte viability (concentration: 10 µM) is 96.7.

On to `O=C1C(=O)c2ccccc2C(O)=C1C1CCC(c2ccc(Cl)cc2)CC1` (stereo unspecified) [Atovaquone], for which the gametocyte viability was 91.4 (concentration: 1 µM) and 99.6 (concentration: 10 µM).

`CN1C(=O)OC(C)(C)C1=O` [Trimethadione]: the gametocyte viability (concentration: 1 µM) was 82.9 and the gametocyte viability (concentration: 10 µM) was 88.6.

In the case of `CN1CCN(CCCN2c3ccccc3Sc3ccc(C(F)(F)F)cc32)CC1` [Trifluoperazine dihydrochloride], the gametocyte viability is, setting by setting: (concentration: 1 µM) 82.8; (concentration: 10 µM) 46.8 (active).

As for `NNc1nncc2ccccc12` [Hydralazine hydrochloride], the gametocyte viability runs as follows: (concentration: 1 µM) 94.8; (concentration: 10 µM) 12.8 (active).

For the compound `Cc1[nH]c(=O)c(C#N)cc1-c1ccncc1` [Milrinone], the gametocyte viability (concentration: 1 µM) is 81 and the gametocyte viability (concentration: 10 µM) is 82.1.

For `CCOC(=O)C1=C[C@]2(CC)CCCN3CCc4c(n1c1ccccc41)[C@@H]32` [Vinpocetine], the gametocyte viability reads like this: (concentration: 1 µM) 86.2; (concentration: 10 µM) 87.6.

Regarding `O=c1[nH]c(=O)n(C2CCCO2)cc1F` (stereo unspecified) [Tegafur], the gametocyte viability is, setting by setting: (concentration: 1 µM) 82.6; (concentration: 10 µM) 82.6.

`CCOC(=O)N1CCC(=C2c3ccc(Cl)cc3CCc3cccnc32)CC1` [Loratadine]: the gametocyte viability was 86 (concentration: 1 µM) and 87.7 (concentration: 10 µM).

Regarding `C[N+](C)(CCOc1ccccc1)Cc1ccccc1.O=C([O-])c1cc2ccccc2cc1O` [Bephenium hydroxynaphthoate], the gametocyte viability reads like this: (concentration: 1 µM) 87.3; (concentration: 10 µM) 89.9.

In the case of `CC(C)(S)[C@@H](N)C(=O)O` [Penicillamine], the gametocyte viability is 92.4 (concentration: 1 µM) and 93.1 (concentration: 10 µM).
